# The whole screen tested about 52,000 compounds, of which about 1,700 (3.3%) were called active. The sample holds actives, similar compounds and a random draw of the others, so the mix is not that of the screen. A number with no mark means an inactive call. Cut-off read from the data, not from the text of the source: active = survival mostly below about 52% (no sharp cut-off); inactive = mostly above about 56%.
# Test system: Wild type
# Assay: growth inhibition of S. aureus wild type versus tarO mutant, primary screen, teichoic acid synthesis inhibitors, RN4220, OD600 (AID 463173)
# Details: S. aureus RN4220 wild type/DeltatarO growth, OD600, 18 h, stronger effect = lower value, screened at 18.75 µg/mL (by protocol)
row,SMILES,survival
1,CSc1cccc(Nc2cc(C(=O)NCCCN(Cc3ccccc3)C(C)C)c3ccccc3n2)c1,75%
2,Cc1ccc2nc(N(CCCN(C)C)C(=O)c3ccco3)sc2c1,72%
3,CCc1ccccc1NC(=O)Cn1c(=O)ccc2cc(S(=O)(=O)N3CCCC3)ccc21,64%
4,CCOCN(C(=O)Cn1c(C(C)O)nc2ccccc21)c1c(C)cccc1CC (stereo not given),117%
5,CCOC(=O)C1CCN(C(=O)c2ccc(C)cc2)CC1,93%
6,COC(=O)c1nnn(-c2cccc(C)c2)c1C(=O)OC,77%
7,O=C(NCc1ccccc1)c1cc2ccc3cccnc3c2[nH]1,73%
8,COc1cc(OC)c(NC(=O)Cn2cnc3c(nc4n3CCCCC4)c2=O)cc1Cl,59%
9,Cc1ccc(-c2cc(C(=O)Nc3c(C(=O)c4ccc(C)c(F)c4)oc4ccccc34)no2)cc1,93%
10,COc1ccc2cc(-c3nc(-c4ccc(N(C)C)cc4)no3)c(=O)oc2c1,99%
11,COc1ccc(C(=O)Nc2cccc(C(=O)OCc3cc(=O)n4nc(C5CC5)sc4n3)c2)cc1,111%
12,COc1cc(OC)cc(C(=O)N2CCN(C(=O)COc3ccccc3)CC2)c1,64%
13,Cc1cc(C)n(C(=O)CNc2ccccc2Cl)n1,103%
14,Cc1ccc(NC(=O)c2ccc(CN3CC(=O)N4CCCCC4C3=O)cc2)cc1C (stereo not given),73%
15,COc1cccc(Nc2cc(-c3ccccc3)nc(C)n2)c1,49%
16,CC(C)(C)C(=O)Nc1ccc(-c2nc3ccc(NC(=O)C(C)(C)C)cc3[nH]2)cc1,148%
17,O=C(CN1CCCC1)Nc1nc(-c2ccc3c(c2)CCN3C(=O)C2CC2)cs1,116%
18,COc1ccc(OC)c(NC(=O)CSC2=Nc3ccccc3C3=NC(CCC(=O)NCc4ccccc4)C(=O)N23)c1 (stereo not given),-3% (active)
19,COc1cccc(CNC(=O)CSc2n[nH]c(-c3ccccc3Cl)n2)c1,75%
20,CC(=O)c1cccc(NC(=O)c2sc(-n3nc(C)c(Cc4ccc5c(c4)OCO5)c3C)nc2C)c1,94%
21,Cc1cccc(Nc2nc(-c3ccccc3)nc3ccccc23)c1,-1% (active)
22,C=CCN(CC=C)C(=O)C1CCN(Cc2cc(Br)c(O)c(OC)c2)CC1,98%
23,CCOc1cc(Br)c(C2C(C(=O)OC)=C(C)NC3=C2C(=O)c2ccccc23)cc1OCC (stereo not given),96%

row,SMILES,survival
1,O=C(CCn1ccc2cc(S(=O)(=O)N3CCCC3)ccc21)NCc1ccccc1F,83%
2,COC(=O)c1cc2oc(C)cc2n1Cc1ccc(C)cc1,68%
3,Cc1cccn2c(=O)c3cc(C(=O)NC(C)C)n(C)c3nc12,82%
4,CCCc1nc2sc3c(N4CCC(C)CC4)ncnc3c2c2c1CCCC2,75%
5,COc1ccc(CNC(=O)c2ccc(CS(=O)(=O)c3ccccc3OC)o2)cc1,76%
6,CCc1ccc(C2C(C(=O)Nc3ccc(Cl)cc3)=C(C)Nc3ncnn32)cc1 (stereo not given),59%
7,COc1ccc(Cl)cc1NC(=O)COC(=O)CC(C)(C)CC1=NS(=O)(=O)c2ccccc2N1,81%
8,CCOc1ccccc1CNC(=O)c1ccc(Cn2c(SCc3ccccc3)nc3cccnc32)cc1,69%
9,CCCCN(CC)CCCNC(=O)c1ccc2c(c1)NC(=O)CN2C,57%
10,CCOc1ccc(-n2c(SCc3nc(-c4ccccc4C)no3)nnc2-c2ccccc2)cc1,84%
11,Cc1cc(Cl)ccc1NC(=O)C1CCCN(c2nnc(C)c3c(C)n(-c4ccccc4)nc23)C1 (stereo not given),70%
12,CC(C)Sc1ncc(Cl)c(C(=O)Nc2nc3ccc(S(C)(=O)=O)cc3s2)n1,112%
13,COC(=O)CSc1nc2cc(OC)c(OC)cc2cc1C,110%
14,COC(=O)C(CCSC)NC(=O)Cn1ncc2c([nH]c3ccccc32)c1=O (stereo not given),47%
15,COc1ccc(-c2c3c(=O)n(C)c(=O)n(C)c3c3c(-c4ccccc4)nc4ccccc4n23)cc1,64%
16,Cc1cccc(-c2nc(CN3CCCC(C(=O)NCCc4ccc(Cl)cc4)C3)c(C)o2)c1 (stereo not given),29%
17,CCN(CC)C(=O)C(C(F)(F)F)C(F)(F)F,103%
18,COc1ccc(C2C(C(=O)Nc3ccc(C)cc3C)=C(C)Nc3nc4ccccc4n32)c(OC)c1 (stereo not given),65%
19,CC(=O)c1cccc(NC(=O)CSc2nc3ccccc3nc2Cc2ccc(F)cc2)c1,73%
20,CCc1cccc(-n2c(C)nc3c(cnn3-c3ccc(C)c(C)c3)c2=O)c1,2% (active)
21,COc1ccc(Cn2nnnc2CN2CCC(NC(=O)c3cccc(OC)c3)CC2)cc1,115%
22,CCn1c2c(c(=O)n3ncc(C(=O)Nc4cc(Cl)ccc4OC)c13)CN(Cc1ccc(OC)cc1)CC2,72%
23,Cc1nn2c(C)c(C(=O)NCc3ccc(OC(C)C)cc3)cnc2c1-c1ccc(F)cc1,76%

row,SMILES,survival
1,CNS(=O)(=O)c1cn(CC(=O)Nc2ccc(F)cc2F)cc1S(=O)(=O)NC,-3% (active)
2,CC1(c2ccc(Cl)cc2)CC(C)(C)N(C(=O)c2cccc(F)c2)c2ccccc21 (stereo not given),7% (active)
3,COc1ccc(OC)c(NC(=O)CN2C(=O)CCc3cc(S(=O)(=O)N4CCCCC4)ccc32)c1,0% (active)
4,COc1ccc(CNS(=O)(=O)c2ccc(F)c(C(=O)Nc3c(C)cc(C)cc3C)c2)cc1,80%
5,CCOC(=O)C1CCN(c2cc(C)c(C#N)c3nc4ccccc4n23)CC1,99%
6,Cn1c(=O)c2c(nc(NCCc3ccccc3)n2Cc2ccc(Cl)cc2)n(C)c1=O,74%
7,COCCn1c(CCC(=O)Nc2ccc(OC)c(OC)c2)nc2cccnc21,90%
8,CCCNC(=O)c1ccc2c(c1)ncn2-c1ccc(C)cc1C,59%
9,Cc1nn2c(C)c(C(=O)NCC(C)c3ccccc3)cnc2c1-c1ccccc1 (stereo not given),75%
10,CC(=O)c1cccc(NC(=O)CCn2nc(C)c(S(=O)(=O)N3CCCCC3)c2C)c1,159%
11,COc1ccc(N2CCN(Cc3nnc(-c4ccc5c(c4)OCO5)o3)CC2)cc1,81%
12,CCN(c1ccccc1)S(=O)(=O)c1ccc(-c2cc(C)no2)s1,159%
13,COc1ccc(CNC(=O)c2cnn(-c3ccc(F)cc3)c2-n2cccc2)cc1,113%
14,COc1cccc(N2CCN(Cc3nnc(-c4ccc5c(c4)OCO5)o3)CC2)c1,102%
15,CCc1cccc(NC(c2ccccc2)c2nnc(-c3ccccc3F)o2)c1 (stereo not given),1% (active)
16,Cc1sc2c(c1C)c(=O)n(CCc1ccccc1)c(=O)n2Cc1ccc(C(C)(C)C)cc1,85%
17,Cc1ccc(C)c(CSc2c(C(C)C)cnc3c2c(=O)n(C)c(=O)n3C)c1,126%
18,CCOc1ccccc1C(=O)N(Cc1cc(OC)c(OC)c(OC)c1)c1ccccn1,82%
19,CCc1ccc2occ(CC(=O)Nc3c(C(=O)c4ccccc4)oc4ccccc34)c2c1,104%
20,Oc1ccccc1-c1nc(/C=C/c2ccccc2)nn1-c1ccccc1,2% (active)
21,CCCCCn1c(=O)[nH]c2cc(C(=O)Nc3ccc(OC)c(OC)c3)ccc2c1=O,74%
22,COc1ccccc1NC(=O)CN(c1ccc(C(C)C)cc1)S(=O)(=O)c1c(C)noc1C,88%
23,Cc1ccc(-c2noc(CNC(=O)COc3cc(C)c(Br)c(C)c3)n2)cc1,89%

row,SMILES,survival
1,CC1CCCCN1C(=O)CSc1nc(C2CC2)nc2ccccc12 (stereo not given),110%
2,COc1cc(NC(=O)C2CCN(c3nc4ccccc4nc3C(F)(F)F)CC2)cc(OC)c1,78%
3,COc1ccc(CCNc2nc(SCc3cccc(F)c3)nc3ccccc23)cc1OC,80%
4,CCC(=O)NCC1(c2ccccc2)CCCC1,102%
5,C=C(C)CSc1nc2sc3c(c2c(=O)n1-c1ccccc1)CCC(C)C3 (stereo not given),67%
6,Cc1oc(-c2cccc(Cl)c2)nc1CN1CCCC(C(=O)NCCc2ccc(Cl)cc2)C1 (stereo not given),-2% (active)
7,CCOC(=O)c1cnc2ccc(OCC)cc2c1N1CCN(c2ccccc2F)CC1,-12% (active)
8,CCc1ccc(CNc2ccc3c(c2)ncn3C(C)(C)C)cc1,-16% (active)
9,CC(C)(C)OC(=O)N1CCC(c2c(C(=O)NCc3cccs3)cnn2-c2ccc(F)cc2F)CC1,81%
10,CCOc1ccc(-c2nnc(SCC(=O)Nc3cccc(OC)c3)nc2-c2ccc(OCC)cc2)cc1,-3% (active)
11,O=C(CCC(=O)N1CC2CCCN2c2ccccc21)NCc1ccccc1 (stereo not given),88%
12,Cc1cccc(N2C(=O)C(CC(=O)Nc3cccc(F)c3)N(CCc3ccncc3)C2=O)c1 (stereo not given),84%
13,CCOc1ccc(NC(=O)Cn2c(=O)cc(C)c3c(C)nn(-c4ccc(CC)cc4)c32)cc1,127%
14,O=S(=O)(c1ccc2nc(N3CCN(c4cccc(Cl)c4)CC3)ccc2c1)N1CCCCC1,55%
15,CCOc1ccc(NC(=O)c2ccc(NC(=O)N3CCSc4ncccc43)cc2)cc1,64%
16,CCc1c(CN2CCN(c3ccccc3F)CC2)csc1C,52%
17,CN(C)CCN(Cc1ccccc1)S(=O)(=O)c1ccc2[nH]c(=O)ccc2c1,76%
18,COc1ccc(OCc2nc3ccccc3n2Cc2ccc(C(C)(C)C)cc2)cc1,0% (active)
19,Cc1ccc(C)n1-c1nnc(N2CCCC(C(=O)NCc3cccc(F)c3)C2)s1 (stereo not given),81%
20,CCN1C(=O)c2ccccc2S(=O)c2ccc(C(=O)N3CCN(c4ccccc4)CC3)cc21 (stereo not given),83%
21,Cc1cc2nc(N(Cc3cccnc3)C(=O)c3ccc(Cl)s3)sc2cc1C,0% (active)

# From PubChem BioAssay AID463173 (ICCB-Longwood Screening Facility, Harvard Medical School, 2010)
